Measured values: PubChem BioAssay (NCATS)
Results filed as inconclusive are left out. Unmarked numbers belong to inactive results. Calls follow the shape of the dose curve; as a rule, active = well fitted cell-killing curve with a large enough effect; inconclusive = small, poorly fitted or top-dose-only effect, or effect the other way; inactive = flat fitted curve, though single readings scatter.

Each compound was assayed on C33A (assay: Primary qHTS to identify gynecologic anti-cancer compounds using libraries of approved drugs and bioactive compounds (AID 1345084; also: nearly all actives have a fitted effect of over 55% in size)). Conditions: Gynecologic cancer cell panel viability, ATPlite luminescence, 48 h; series mostly up to 57.5 µM; activity change, negative = cytotoxicity: at the top concentration.
Summary of the method: (§1)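 Cells, 1,000 per well, were allowed to settle for 16 h at 37 C before compound addition. Five concentrations were tested for 48 h, and viability was read by ATPlite luminescence after 15 min at room temperature.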
% is scaled to controls: 0 for no effect and ±100 for the full control effect.

Row | Structure (SMILES) | activity change, negative = cytotoxicity
1 | CC(=O)OC[C@]1(O)[C@H]2[C@H](OC(=O)CC(C)C)OC=C(CO[C@@H]3O[C@H](CO)[C@@H](O)[C@H](O)[C@H]3O)[C@H]2C[C@@H]1O | 11.1% [at 25.3 µM]
2 | C[C@@H]1CC[C@]2(C(=O)O)CC[C@]3(C(=O)O)C(=CCC4[C@@]5(C)CC[C@H](O[C@@H]6O[C@@H](C)[C@H](O[C@@H]7O[C@H](CO)[C@@H](O)[C@H](O)[C@H]7O)[C@@H](O)[C@H]6O)C(C)(C)C5CC[C@]43C)C2[C@H]1C (some centres undefined) | 11.3% [at 25.3 µM]
3 | CC1CCC2(O1)C(C)(C)CC(O[C@@H]1O[C@H](CO[C@@H]3OC[C@](O)(CO)[C@H]3O)[C@@H](O)[C@H](O)[C@H]1O)CC2(C)O (some centres undefined) | 13.2% [at 25.3 µM]

The compounds below were run on CAOV3 in the same assay as above. Conditions: Gynecologic cancer cell panel viability, ATPlite luminescence, 48 h; series mostly up to 57.5 µM; activity change, negative = cytotoxicity: at the top concentration.
Summary of the method: as §1

Row | Structure (SMILES) | activity change, negative = cytotoxicity
4 | C=CC(C)(CC/C=C(\C)CC/C=C(\C)CC(O)/C=C(\C)C(=O)O)O[C@@H]1O[C@H](CO)[C@@H](O)[C@H](O)[C@H]1O[C@@H]1O[C@H](CO)[C@@H](O)[C@H](O)[C@H]1O (some centres undefined) | -14.5% [at 25.3 µM]
5 | O=C(NCc1ccc(OC(F)(F)F)cc1)C1c2ccccc2C(=O)N1C1CCOCC1 (centres undefined) | -3.03%
6 | COC(=O)[C@H](OC(C)=O)[C@H]1C(C)(C)C(=O)[C@H]2CC3=C4CC(=O)O[C@@H](c5ccoc5)[C@]4(C)CCC3[C@@]1(C)C2=O (some centres undefined) | -4.57% [at 25.3 µM]
7 | O=C(O[C@H]1[C@@H]2C[C@@H]3OC[C@@](O)([C@H]2[C@H](O[C@@H]2O[C@H](CO)[C@@H](O)[C@H](O)[C@H]2O)O3)[C@@H]1O)c1ccccc1 | -3.13% [at 25.3 µM]
8 | N#CC1C(=O)Nc2scc(-c3ccc(-c4ccccc4O)cc3)c2C1=O (centres undefined) | 27.3%
9 | CC1CCC(=O)CC(O)C(O)CC(=O)O1 (centres undefined) | 5.73%
